Results: PubChem BioAssay (Tox21)
Inconclusive results are not listed. Values without a mark were called inactive. Calls of active or inactive are those of the source. Calls come from the whole dose curve; as a rule, active = well fitted activation curve with a large enough effect; inconclusive = small, poorly fitted or top-dose-only effect; inactive = flat fitted curve, though single readings scatter. Positions of bridges follow the written chain, without caps; N, C: chain ends. Non-standard residues stand in square brackets, D forms with d. Residues, ends and D or L forms follow the SMILES beside them. *: point of attachment. Dab(CH2SO3H) = N[C@@H](CCNCS(=O)(=O)O)C(=O)O; X3 = CC[C@@H](C)CCCCC(=O)*; Dab = NCC[C@H](N)C(=O)O

assay: qHTS assay to identify small molecule phospholipidosis (PLD) inducers (AID 1259344); settings: HepG2 phospholipidosis, LipidTOX Red imaging, 24 h; series mostly up to 38.3 µM; PLD induction: at the top concentration
Outline: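 Fluorescent phospholipid staining (LipidTOX Red) measured by automated microscopy in fixed HepG2 cells after 24 h treatment; nuclei counterstained with Hoechst 33342; amiodarone as reference inducer.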
% is set by controls: 0 for no effect and ±100 for the full control effect.

| SMILES | PLD induction | Potency |
| --- | --- | --- |
| CN1C(C(=O)Nc2ccccn2)C(=O)c2sc(Cl)cc2S1(=O)=O (centres undefined) | -1.17% | – |
| COC(=O)C[C@](O)(CCCC(C)(C)O)C(=O)O[C@@H]1C(OC)=CC23CCCN2CCc2cc4c(cc2[C@H]13)OCO4 (some centres undefined) | – | inactive |
| Cc1cc(-c2ccc(N=Nc3ccc4c(S(=O)(=O)O)cc(S(=O)(=O)O)c(N)c4c3O)c(C)c2)ccc1N=Nc1ccc2c(S(=O)(=O)O)cc(S(=O)(=O)O)c(N)c2c1O | – | inactive |
| O=C[C@H](O)[C@@H](O)[C@@H](O)[C@H](O)CO | 1.3% | – |
| CN[C@@H]1[C@@H](O[C@H]2O[C@H](CO)[C@@H](N)[C@H](O)[C@H]2O)O[C@H]2C[C@@H](N)[C@@H](O[C@H]3[C@H](O)[C@@H](O)[C@H](N)C[C@@H]3N)O[C@@H]2[C@@H]1O | -1.15% [at 15.5 µM] | – |
| CC(C)(Oc1ccc(C2CCCc3ccccc32)cc1)C(=O)O (centres undefined) | -0.653% | – |
| CCC(NC(C)C)C(O)c1ccc(O)c(O)c1 (centres undefined) | -0.344% | – |
| NC[C@H]1O[C@H](O[C@H]2[C@H](O)[C@@H](O[C@H]3O[C@H](CO)[C@@H](O)[C@H](N)[C@H]3O)[C@H](N)C[C@@H]2N)[C@H](N)C[C@@H]1O | 3.03% [at 15.5 µM] | – |
| CC(C)CCC[C@@H](C)[C@H]1CC[C@H]2[C@@H]3CC=C4C[C@@H](O)CC[C@]4(C)[C@H]3CC[C@]12C | -1.5% | – |
| C=CC(N)CCC(=O)O (centres undefined) | 1.01% | – |
| C[C@@H]1O[C@@H]1P(=O)(O)O | 0.45% | – |
| CCC(O)c1ccccc1 (centres undefined) | -0.841% | – |
| O=P(O)(O)C(O)(Cn1ccnc1)P(=O)(O)O | -1.58% | – |
| C1CCc2nnnn2CC1 | -0.258% | – |
| CC[C@@H](C)CCCCC(=O)N[C@@H](CCNCS(=O)(=O)O)C(=O)N[C@H](C(=O)N[C@@H](CCNCS(=O)(=O)O)C(=O)N[C@H]1CCNC(=O)[C@H]([C@@H](C)O)NC(=O)[C@H](CCNCS(=O)(=O)O)NC(=O)[C@H](CCNCS(=O)(=O)O)NC(=O)[C@H](CC(C)C)NC(=O)[C@@H](CC(C)C)NC(=O)[C@H](CCNCS(=O)(=O)O)NC1=O)[C@@H](C)O (X3-[Dab(CH2SO3H)]T[Dab(CH2SO3H)][Dab][Dab(CH2SO3H)][dL]L[Dab(CH2SO3H)][Dab(CH2SO3H)]T; lactam 4-C) | 19.3% | – |
| NS(=O)(=O)c1cc(Cl)c(Cl)c(S(N)(=O)=O)c1 | 3.02% [at 15.5 µM] | – |
| CC[N+](CC)(CC)CCC(O)(c1ccccc1)C1CCCCC1 (centres undefined) | -0.077% [at 15.5 µM] | – |
| CN=C(N)NCCC[C@H](N)C(=O)O | – | inactive |
| CC1=C(/C=C/C(C)=C/C=C/C(C)=C/C=C/C=C(C)/C=C/C=C(C)/C=C/C2=C(C)CCCC2(C)C)C(C)(C)CCC1 | 0.0985% | – |
| N#Cc1c(N(CC(=O)O)CC(=O)O)sc(C(=O)O)c1CC(=O)O | -0.335% | – |

| SMILES | PLD induction | Potency |
| --- | --- | --- |
| CCN(CC)C(=S)S | -0.588% | – |
| O=C(CCCN1CCN2CCCC2C1)c1ccc(F)cc1 (centres undefined) | -0.854% | – |
| CN(Cc1ccccc1)Cc1ccccc1 | -0.752% | – |
| Cc1c(O)c(=O)ccn1C | 0.0699% | – |
| C[S+](C)CCC(N)C(=O)O (centres undefined) | 0.427% | – |
| CC1(C)S[C@@H]2[C@H](NC(=O)[C@H](N)c3ccc(O)cc3)C(=O)N2[C@H]1C(=O)O | 2.74% | – |
| CCCCN(CCCC)C(=S)[S-].CCCCN(CCCC)C(=S)[S-].[Zn+2] | -1.43% | – |
| OCC1(CO)COC(C(Cl)(Cl)Cl)OC1 | -0.312% | – |
| CC(C)=CCC/C(C)=C/CC/C(C)=C/CC/C=C(\C)CC/C=C(\C)CCC=C(C)C | – | inactive |
| CC(C)(COP(=O)(O)OP(=O)(O)OC[C@H]1O[C@@H](n2cnc3c(N)ncnc32)[C@H](O)[C@@H]1OP(=O)(O)O)C(O)C(=O)NCCC(=O)NCCS (some centres undefined) | -0.705% | – |
| COC(=O)[C@H]1[C@H]2C[C@H]3c4[nH]c5ccccc5c4CCN3C[C@H]2CC[C@@H]1O | 0.218% | – |
| O=C1c2ccccc2CN2C(=O)c3ccccc3CN12 | -0.683% | – |
| CC(=NCc1ccccc1)c1ccccc1O | -0.47% | – |
| CC(C)NCC1CCc2cc(CO)c([N+](=O)[O-])cc2N1 (centres undefined) | 0.619% [at 15.5 µM] | – |
| O=C(O)c1ccc(NC2OC[C@@H](O)[C@H](O)[C@H]2O)cc1 (some centres undefined) | -0.158% | – |
| NCC1CCC(C(=O)O)CC1 (centres undefined) | 2.82% [at 15.5 µM] | – |
| CS(=O)(=O)c1ccc([C@@H](O)[C@@H](COC(=O)CN)NC(=O)C(Cl)Cl)cc1 | 0.141% | – |
| COc1cc2c(cc1O)CCN[C@]21CS[C@@H]2c3c(OC(C)=O)c(C)c4c(c3[C@H](COC1=O)N1[C@@H]2[C@H]2c3c(cc(C)c(OC)c3O)C[C@@H]([C@@H]1O)N2C)OCO4 | – | inactive |
| CCN(CC)CCNC(=O)c1ccc(NS(C)(=O)=O)cc1 | -0.241% [at 7.66 µM] | – |
